# Measured values published in PubChem BioAssay AID493194 (Broad Institute, 2011).
# Measured potencies and affinities stand elsewhere. Inconclusive results are not listed. A number with no mark means an inactive call.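 The calls were made as follows: active = a valid curve of falling signal whose half-effect concentration is at most ten times the top tested dose; inconclusive = flat curve at 30 to 70% inhibition, or poor fit; inactive = signal rise, flat within 30%, or potency beyond limit.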
# Target: Scavenger receptor class B member 1 (Mus musculus) (UniProt Q61009)
# Sequence (Q61009 whole entry, looked up): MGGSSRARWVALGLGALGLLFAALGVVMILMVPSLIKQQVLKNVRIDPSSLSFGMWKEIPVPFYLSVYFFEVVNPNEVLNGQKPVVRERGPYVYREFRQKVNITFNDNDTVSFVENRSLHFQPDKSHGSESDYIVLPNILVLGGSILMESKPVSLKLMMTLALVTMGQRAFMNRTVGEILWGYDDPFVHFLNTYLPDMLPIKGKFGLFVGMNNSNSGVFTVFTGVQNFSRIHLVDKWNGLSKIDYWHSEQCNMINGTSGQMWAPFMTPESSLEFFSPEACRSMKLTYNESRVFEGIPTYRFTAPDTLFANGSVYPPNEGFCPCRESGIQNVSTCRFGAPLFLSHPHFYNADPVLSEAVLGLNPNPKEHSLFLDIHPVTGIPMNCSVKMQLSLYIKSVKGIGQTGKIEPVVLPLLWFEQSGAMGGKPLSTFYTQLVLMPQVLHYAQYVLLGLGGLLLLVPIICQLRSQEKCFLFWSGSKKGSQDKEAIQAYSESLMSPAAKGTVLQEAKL
# Test: inhibitors of SR-BI mediated HDL lipid uptake, dose response, ldlA[mSR-BI] cells, fluorescence, cherry pick (AID 493194);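 also: CHO cells lacking LDL receptor and overexpressing mouse SR-BI; cellular uptake of fluorescently labeled HDL measured as cell fluorescence; 0% = median of neutral control wells and -100% = median of positive control wells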
# Conditions: CHO ldlA[mSR-BI] DiI-HDL uptake fluorescence, 3 h; series mostly up to 35 µM; activity change, negative = inhibition: at the top concentration
row,Compound,"activity change, negative = inhibition"
1,COc1cccc(-c2nnc(SC(C(=O)c3c[nH]c4ccccc34)c3ccccc3)n2C)c1 (stereo not drawn),-22.5%
2,COc1ccc2c(c1)CC(C1(O)C(=O)N(C)c3ccccc31)C2=O (stereo not drawn),75.3%
3,Cc1ccc(-c2sc(-c3ccccc3)nc2CC(=O)Nc2ccccc2F)cc1,-23.8%
4,CCOc1ccc(CCNC(=O)Cn2ncn3nc(-c4ccc(OC)cc4)cc3c2=O)cc1,-20%
5,COCCN(C(=O)COC(=O)c1ccccc1Nc1ccccc1)c1c(N)n(Cc2ccccc2)c(=O)[nH]c1=O,-34.6%
6,CCN(C(=O)COn1nnc2ccc(S(=O)(=O)N(C)C)cc21)C1CCS(=O)(=O)C1 (stereo not drawn),-1.5%
7,CCCC(=O)N1CCc2cc(-c3nc(N)sc3C)ccc21,-2.96%
8,CCC(C)c1ccccc1N1CC(C(=O)N2CCN(S(=O)(=O)c3cccc([N+](=O)[O-])c3)CC2)CC1=O (stereo not drawn),36.4%
9,Cc1nn(Cc2c(Cl)cccc2Cl)c(C)c1NC(=O)CCCn1nc([N+](=O)[O-])c(Cl)c1C,-20.3%
10,Cc1ccc(-c2cc(C(=O)Nc3ccc(S(=O)(=O)Nc4onc(C)c4C)cc3)[nH]n2)c(O)c1,79%
11,CC(C)c1cc(CNC(=O)C2CCC(=O)N(CCc3ccc(Cl)cc3)C2)on1 (stereo not drawn),23.7%
12,O=C(OCc1ccccc1)N1CCC2CC1c1cc(-c3ccccc3)ccc12 (stereo not drawn),36.1%
13,COc1cc(/C=C\C(=O)NCc2ccc3c(c2)cc(C)n3C)cc(OC)c1OC,-33.5%
14,COc1ccccc1CNC(=O)C1CCC(CNC(=O)[C@@H]2Cc3ccccc3CN2)CC1 (stereo partly drawn),-25.2%
15,O=C(CSc1cn(CCNC(=O)c2cccs2)c2ccccc12)NCC1CCCO1 (stereo not drawn),-3.57%
16,CCOc1ccc(NC(=O)CN2CCN(CC(=O)Nc3ccc(Cl)c(C(F)(F)F)c3)CC2)cc1,82%
17,Cc1ccc(F)cc1NC(=O)C1C2CCC(O2)C1C(=O)O (stereo not drawn),42.3%
18,CC(=O)Oc1ccc(C(=O)Cc2ccc3ccccc3n2)c(O)c1C,-1.92%
19,N#Cc1ccc(C(=O)N2CCC3CC2c2cc(-c4ccccc4)ccc23)cc1 (stereo not drawn),16.1%

row,Compound,"activity change, negative = inhibition"
1,O=C(NNc1c(F)c(F)cc(F)c1F)C1CCN(S(=O)(=O)c2ccccc2F)CC1,-3.65%
2,O=C(Nc1cccc(-c2cn3c(n2)SCC3)c1)c1ccc2ccccc2n1,47.3%
3,O=C(OCCNc1ncc(C(F)(F)F)cc1Cl)c1ccc(S(=O)(=O)N2CCOCC2)cc1,6.42%
4,N#Cc1ccc(C(=O)N2CCC3CC2c2cc(-c4ccc(F)cc4)ccc23)cc1 (stereo not drawn),4.03%
5,O=C(CN1CCN(CC(=O)Nc2ccc3c(c2)OC2(CCCCC2)O3)CC1)Nc1cccc(F)c1,2.55%
6,COc1cccc(-c2csc(N3CCN(C(=O)NC45CC6CC(CC(C6)C4)C5)CC3)n2)c1,-5.28%
7,Cc1cccc(-c2ccc3c(c2)C2CC3CCN2C(=O)OCc2ccccc2)c1 (stereo not drawn),-7.63%
8,O=C(Nc1ccccc1)c1ccc2c(c1)CCN2S(=O)(=O)c1ccccc1,-4%
9,COc1ccc(NC(=O)c2ccc3c(c2)CCN3S(=O)(=O)c2ccccc2)cc1,-8.87%
10,COc1cc(C(=S)N2CCCC2)ccc1OC(=O)c1ccc(Cl)cc1[N+](=O)[O-],-29.2%
11,COc1cc(NC(=O)C2CC(c3c(F)cccc3Cl)=NO2)c(OC)cc1Cl (stereo not drawn),-16.2%
12,COc1ccc(-c2[nH]c(-c3ccc(F)cc3)nc2SCC(=O)NC2CCCC2)cc1,-26.3%
13,O=S(=O)(c1ccccc1)c1cnc(-c2ccccc2)nc1N1CCCCC1,-21.5%
14,COC(=O)C1C(=O)c2c([nH]c(C(=O)OC3CCCC3C)c2C)CC1C (stereo not drawn),10.7%
15,C/C=C/COC(=O)c1[nH]c2c(c1C)C(=O)CC(c1ccco1)C2 (stereo not drawn),-25.1%
16,Cc1c(C(=O)OCC2CCCO2)[nH]c2c1C(=O)CC(c1ccco1)C2 (stereo not drawn),-17%
17,Cc1ccc(NC(=O)CSc2nnc([C@H](C)NC(=O)OC(C)(C)C)o2)c(C)c1,-7.58%
18,Cc1ccc(CCNC(=O)C2CCN(C(=O)c3sccc3-n3cccc3)CC2)cc1,-1.91%
19,CC(=O)c1ccc(N2CCN(C(=O)c3cc(-c4cccnc4)nc4ccc(Br)cc34)CC2)cc1,3.24%
